Assay results: PubChem BioAssay AID720700 (The Scripps Research Institute Molecular Screening Center, 2013)
The whole screen tested about 370,000 compounds, of which about 3,100 (0.84%) were called active. This is one part of a sample in which actives are shown more often than they occur. Cut-off read from the data, not from the text of the source: active = inhibition above about 9.5%; inactive = the rest.

What follows are molecules tested against 1-phosphatidylinositol 4,5-bisphosphate phosphodiesterase gamma-1 (Homo sapiens) (UniProt P19174) (assay: blockers of human PLCG1 activity – biochemical, fluorescence, purified enzyme, primary screen (AID 720700)). Details: purified PLC-gamma1, fluorogenic substrate, at 12.2 µM, hits give high values.
Chain of 1-phosphatidylinositol 4,5-bisphosphate phosphodiesterase gamma-1 (Homo sapiens) (P19174 whole entry, looked up): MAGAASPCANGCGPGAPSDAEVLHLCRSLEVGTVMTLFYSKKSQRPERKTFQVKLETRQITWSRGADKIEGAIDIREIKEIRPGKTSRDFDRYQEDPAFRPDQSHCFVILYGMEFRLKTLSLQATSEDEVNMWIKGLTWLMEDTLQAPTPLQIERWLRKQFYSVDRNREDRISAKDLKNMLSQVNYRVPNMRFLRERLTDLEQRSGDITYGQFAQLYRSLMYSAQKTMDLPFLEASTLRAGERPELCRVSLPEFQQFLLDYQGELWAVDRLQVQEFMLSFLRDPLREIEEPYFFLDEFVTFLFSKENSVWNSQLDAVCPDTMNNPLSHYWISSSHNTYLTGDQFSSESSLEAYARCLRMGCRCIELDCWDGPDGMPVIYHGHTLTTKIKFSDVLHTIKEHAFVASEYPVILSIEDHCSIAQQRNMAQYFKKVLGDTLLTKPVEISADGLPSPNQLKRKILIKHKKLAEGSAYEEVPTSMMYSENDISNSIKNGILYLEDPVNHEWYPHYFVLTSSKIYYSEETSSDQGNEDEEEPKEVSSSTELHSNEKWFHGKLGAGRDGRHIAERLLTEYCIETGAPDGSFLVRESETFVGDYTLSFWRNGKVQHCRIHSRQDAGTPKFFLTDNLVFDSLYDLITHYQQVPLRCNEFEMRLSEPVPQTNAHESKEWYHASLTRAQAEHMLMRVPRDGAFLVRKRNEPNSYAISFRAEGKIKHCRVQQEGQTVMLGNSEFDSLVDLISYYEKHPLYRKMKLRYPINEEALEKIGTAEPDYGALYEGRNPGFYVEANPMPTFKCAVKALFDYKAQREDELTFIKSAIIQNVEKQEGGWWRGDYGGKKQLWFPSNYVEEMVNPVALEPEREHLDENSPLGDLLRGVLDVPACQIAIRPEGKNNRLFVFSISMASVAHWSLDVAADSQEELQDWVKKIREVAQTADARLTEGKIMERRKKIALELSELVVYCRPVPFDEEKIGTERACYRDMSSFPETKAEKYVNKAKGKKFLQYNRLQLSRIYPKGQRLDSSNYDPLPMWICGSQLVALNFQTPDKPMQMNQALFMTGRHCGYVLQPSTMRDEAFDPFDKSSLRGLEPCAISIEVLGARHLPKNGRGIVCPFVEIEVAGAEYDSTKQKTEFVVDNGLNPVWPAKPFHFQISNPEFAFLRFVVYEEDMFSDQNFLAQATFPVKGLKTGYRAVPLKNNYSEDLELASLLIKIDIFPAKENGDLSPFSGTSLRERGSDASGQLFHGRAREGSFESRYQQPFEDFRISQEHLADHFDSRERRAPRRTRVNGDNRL

inhibition, inactive:
O=C(NC1CCC1)c1ccc(C#Cc2cccc(F)c2)c[n+]1[O-] -0.74%
O=C(CSc1nc2ccccc2n1Cc1ccccc1)NNC(=S)Nc1ccccc1 3.11%
COC(=O)c1ccccc1-n1cc(COC(=O)NCCc2ccccc2)nn1 -14.2%
CC(CCN1CCC(C(O)(c2ccccc2)c2ccccc2)CC1)Oc1ccc(C(F)(F)F)cc1 (stereo unspecified) 6.64%
O=C(CSc1nnc(-c2ccccc2)n1Cc1ccco1)Nc1ccccc1-c1ccccc1 8.54%
O=C(NCCC1=CCCCC1)C1CCN(S(=O)(=O)c2ccc(Cl)s2)CC1 -0.14%
COCCCNC(=O)C[C@H]1C[C@@]2(C(=O)OC)C(=C[C@H](C(C)(C)C)O[C@@H]2C)N(Cc2ccc(Cl)cc2Cl)C1=O 1.11%
C[C@@H]1CN([C@@H](C)CO)C(=O)c2cccc(NC(=O)Nc3cccc4ccccc34)c2O[C@H]1CN(C)S(=O)(=O)c1ccccc1F -11.6%
COc1ccc2c(C(C)c3ccc(N)cc3)cn(C)c2c1 (stereo unspecified) 3.03%
N#Cc1ccc(OC[C@@H](O)CN2CCC(C(O)(c3ccccc3)c3ccccc3)CC2)c(F)c1 0.67%
Cc1cc(C(=O)NNC(=O)c2cccc(S(=O)(=O)N3CCOCC3)c2)c2ccccc2n1 1.34%
COc1ccc(-n2c(COc3ccccc3)nnc2SCC(=O)Nc2ccc3c(c2)OCO3)cc1 -1.32%
CCOc1ccc(-c2c(C)n([O-])c3c([n+]2=O)CCCC3)cc1 -0.45%
Cc1cc(C)cc(NC(=O)N2CCC(N(C)CCC(C)C)CC2)c1 3.12%
Oc1oc(-c2ccccc2Br)nc1/C=N/c1ccccn1 -17.6%
COC(=O)[C@]12C[C@H](CC(=O)NCCCN3CCCC3=O)C(=O)N(CCc3ccc(OC)c(OC)c3)C1=C[C@H](COCc1ccccc1)O[C@@H]2C 4.14%
C/C(=N\NC(=O)c1cccc(N2CCCC2=O)c1)c1ccc(N)cc1 1.08%
O=C(NCC12CC3CC(C1)CC(CNC(=O)N1CCCC1)(C3)C2)N1CCCC1 -0.47%
O=C(OC12CCCN(C1)/C(=C/c1cccnc1)C2)C1CCCC1 (stereo unspecified) 2.54%
C=CCN1C(=O)[C@@H](CC(=O)N2CCN(C(=O)OCC)CC2)[C@]2(C(=O)OCC)CCCCC/C=C/12 -1.67%
CCC(NC(=O)C1C2C=CC3(CN(Cc4ccccc4)C(=O)C13)O2)c1ccccc1 (stereo unspecified) -2%
COc1ccc(C#CCNCc2ccc(OC)cc2OC)cc1 2.01%
CCN(CC)Cc1cc(C(C)=O)ccc1O 3.56%
O=C(CN1CCCCC1)Nc1ccccc1C(=O)NC1CC1 3.56%
COc1ccc(C2C(C(C)=O)=C(O)C(=O)N2c2nccs2)cc1 (stereo unspecified) -25.2%
COc1ccc(NC(=O)c2ccccc2CC[N+](=O)[O-])cc1 0.81%
CC(C)(C)OC(=O)NCc1cc(F)ccc1/C=C/S(=O)(=O)NCCc1ccccc1 2.46%
CN1C[C@]2(C=C3CCCCC3n3c(=O)n(-c4ccccc4)c(=O)n32)N=C1NC(=O)c1ccccc1 (stereo partly specified) -0.41%
COc1ccc(-c2ccc(CNCCCN3CCOCC3)o2)cc1Cl 1.38%
CCOC(=O)[C@]12CCCCC/C=C\1N(Cc1ccc(OC)cc1)C(=O)[C@H]2CC(=O)N1CCOCC1 -0.42%
Cc1ccc(OCCNC(=O)CN2C(=O)NC3(CCCC3)C2=O)cc1 0.18%
CCn1c2ccccc2c2cc(NC(=O)CSc3nnc(-c4ccccc4)n3-c3ccc(C)cc3)ccc21 -1.61%
O=C(CSc1nc2ccccc2s1)N=Nc1c(O)[nH]c2ccccc12 -0.8%
O=C1CCC(C(=O)OCC(=O)Nc2ccc(OC(F)F)cc2)=NN1 3.57%
O=C(NCCc1c[nH]c2ccccc12)OCc1cn(-c2c(F)cccc2F)nn1 -2.05%
O=C(CSc1nnc(-c2ccncc2)n1-c1ccc(Cl)cc1)Nc1ccc(C(=O)O)cc1 -0.57%
Cc1ccc(NC(=S)NNC(=O)CSc2nnc(SCc3ccccc3Cl)s2)cc1 -4.17%
COC(=O)[C@]12C[C@H](CC(=O)NCCc3ccccc3OC)C(=O)N(Cc3ccco3)C1=C[C@H](C(C)C)O[C@@H]2C1CC1 -0.19%
C=CS(=O)(=O)N(Cc1nnn(Cc2ccccc2)c1Br)[C@H](C(=O)OC)C(C)C 2.5%
Cc1ccc(-n2c(SCC(=O)Nc3cccc4ccccc34)nnc2-c2ccccn2)cc1 -0.11%
COC(=O)Cc1ccc(NC(=S)NCc2ccco2)cc1 2.1%
COC(=O)[C@]12C[C@H](CC(=O)NCC34CC5CC(CC(C5)C3)C4)C(=O)N(Cc3ccc(Cl)cc3Cl)C1=C[C@H](COCc1ccccc1)O[C@@H]2C -0.03%
COc1cccc(N(C)C(=O)[C@@H](C)[C@@H](O)c2ccc3ccccc3c2)c1 -0.17%
O=C1NC2(CCCCCC2)C(=O)N1CCS(=O)(=O)Oc1ccccc1 1.93%
Cc1ccc(C(=O)C(=S)N2CCOCC2)cc1 0.9%
COC(=O)C1CN(CCc2ccccc2)CCS(=O)(=O)N1Cc1ccc(F)cc1 (stereo unspecified) 0.52%
CC(=O)OCCN1CCCC12CCC(c1ccccc1)CC2 (stereo unspecified) -1.82%
Cc1nc(COc2cccc(Cl)c2)sc1C(=O)/C=C/N(C)C -0.19%
CC(=O)OC12CCCN(C1)/C(=C/c1ccncc1)C2 (stereo unspecified) -7.4%
CC(=O)c1ccc(N2CCN(CC(=O)Nc3ccccc3N3CCOCC3)CC2)cc1 -2.41%
CCOc1ccc(Oc2c(Cl)cnn(-c3ccc(C)cc3)c2=O)cc1 -4.67%
Cc1ccnc(SCC(=O)Nc2cccc(S(=O)(=O)N3CCOCC3)c2)n1 1.32%
Cc1ccc(C)c(-n2c(SCC(=O)O)nc3sc4c(c3c2=O)CCCC4)c1 1.35%
CC(=O)N1CCc2cc(S(=O)(=O)NCCC(=O)N3CCCC3)ccc21 1.19%
Cc1ccc(C(=O)C2CCN(CC(=O)NCCC(C)C)CC2)cc1 -6.25%
COc1cccc(Cn2cc(COC(=O)Nc3ccc(F)cc3)nn2)c1 -1.49%
COc1cccc(CSc2nnc(-c3cccnc3)n2Cc2ccccc2)c1 -0.88%
COc1ccc(CCC(=O)OCC(=O)Nc2ccc(C)c(S(=O)(=O)N(C)C)c2)cc1 -0.79%
COC(=O)[C@]12C[C@H](CC(=O)N3CCOCC3)C(=O)N(Cc3ccc(Cl)cc3Cl)C1=C[C@H](COCc1ccccc1)O[C@@H]2C 1.02%
Cc1cccc(NC(=O)N2CCCCCC2)c1C 0.02%
O=C(NC1CCC1)c1ccc(C#CC2CC2)cn1 -0.59%
COc1ccc(OC)c(C(=O)c2coc3ccc(O)c(CN4CCOCC4)c23)c1 -8.55%
COc1ccccc1CCNC(=O)C1CCN(c2nc(C)cc(C)n2)CC1 -0.02%
CC(C)CNC(=O)OCc1cn(Cc2ccc(F)cc2)nn1 -0.35%
COC(=O)[C@@]12CCCCC3=C1N(CCC3)C(=O)[C@H]2CC(=O)NCc1cccc2ccccc12 3.71%
C=CC[C@@H](CC(=O)N[C@@H](CO)Cc1ccccc1)C(=O)N[C@H](COC(=O)[C@H](CC=C)CC(=O)OC(C)(C)C)Cc1ccccc1 0.69%
COc1ccc(C2C(C(C)=O)=C(O)C(=O)N2CCc2c[nH]c3ccccc23)cc1 (stereo unspecified) 0.47%
CN(CCc1ccccc1)C(=O)Cn1nc(-c2ccccc2)ccc1=O 1.49%
COC(=O)C[C@H]1CC[C@H]2[C@H](COc3ccc(NC(=O)C4CC4)cc3C(=O)N2C)O1 -1%
O=C(NCCCN1CCCCCC1)C1CC(=O)N(C2CCCC2)C1 (stereo unspecified) -1.08%

inhibition, active:
CCCCc1nc2ccccc2c(NC(=O)CN2CCN(C)CC2)c1CCC 31.4%
O=S(=O)(c1ccc(F)cc1)N1CCN(C(=S)NC2CCCC2)CC1 10.9%
Cc1ccc(S(=O)(=O)N2CCCCC2)cc1NC(=O)CCNC(=O)c1ccccc1 11.6%
O=C1CS(=O)CN1c1ccc(Oc2ccccc2)cc1 (stereo unspecified) 12%
O=C1/C(=C\c2ccsc2)NC(=S)N1c1ccccc1 9.99%
O=C(c1ccc2c(c1)OCO2)N1CCNc2ccccc2C1 9.9%
CC(C)n1c(CN2CCN(Cc3ccccc3)CC2)nc2ccccc21 9.89%
CC(C)(C)c1ccc(C(=O)Nc2cc(Cl)c(Br)cc2C(=O)O)cc1 11%
CNC(=O)c1ccc(NC(=O)c2cccc(C(F)(F)F)c2)cc1 14.4%
C=CCn1c(SCn2nnc3ccccc3c2=O)nnc1-c1ccc(Cl)cc1 11.2%
CC(C)Oc1ccc(CC(=O)NNC(=S)Nc2ccc(Br)cc2)cc1 9.8%
COc1ccccc1CCNC(=O)CN1C(=O)NC2(CCCC2)C1=O 10.4%
Cc1cccc(NC(=O)c2ccc3c(=O)n(CC4CCCO4)c(=S)[nH]c3c2)c1 (stereo unspecified) 10.2%
CCn1c(SCC(C)=O)nc2sc3c(c2c1=O)CCCC3 10.1%
COc1ccc(-c2ccc(CN3C(CC(C)C)C(=O)N(Cc4cn(CC5CCCCC5)nn4)CCS3(=O)=O)cc2)cc1 (stereo unspecified) 13.6%
COc1ccc(C(N)c2csc(NC(=O)Nc3cccc(C(F)(F)F)c3)n2)cc1 (stereo unspecified) 14.7%
